Experimental findings from the supplement of paper PMC13380429 are described below.

Test [1] has as its system Vero E6 infected with SARS-CoV-2. The test is described as follows: morphology score (similarity to uninfected cells); higher = more like uninfected cells. As to conditions: 24 h.
Test [2] has the same test system. The test is described as follows: SARS-CoV-2 infection rate relative to infected DMSO; higher = more infection, active = 60 or less. As to conditions: 24 h.

SMILES strings stand for the structures. Structures can show the parent of a compound that is named as a salt.

Regarding `Cc1ccc2c(=O)c3cccc(CC(=O)O)c3oc2c1C` (10 µM), the morphology score in test [1] is -0.0879. The SARS-CoV-2 infection rate in test [2] is 114% (inactive).
For `c1cnc2c([O][Ga]([O]c3cccc4cccnc34)[O]c3cccc4cccnc34)cccc2c1` [gallium-triquinolin-8-olate] (10 µM) the same measures were 0.775 and 16.5% (active).
For `CC(C)NC(=O)COc1cccc(-c2nc(Nc3ccc4[nH]ncc4c3)c3ccccc3n2)c1` (0.833333 µM) the same measures were -0.0169 and 106% (inactive).
The molecule `C[C@@H]1O[C@@H](O[C@@H]2[C@@H](O)[C@H](OCCc3ccc(O)c(O)c3)O[C@H](CO)[C@H]2OC(=O)/C=C/c2ccc(O)c(O)c2)[C@H](O)[C@H](O)[C@H]1O` [verbascoside] (10 µM) registered a morphology score in test [1] of 0.0986. Moreover, the SARS-CoV-2 infection rate in test [2] is 104% (inactive).
On the same counts, the results for `Cc1cc(Nc2nc(N[C@@H](C)c3ncc(F)cn3)ncc2Cl)[nH]n1` (10 µM) are 0.046 and 108% (inactive).
In turn, `O=C(Nc1ccccc1Br)N[C@@H]1CCN(c2ccc(C(F)(F)F)cn2)C1` (10 µM) showed a morphology score in test [1] of 0.0714. Further, the SARS-CoV-2 infection rate in test [2] was 94.5% (inactive).
Regarding `OCCN1CCN(CCCN2c3ccccc3Sc3ccc(Cl)cc32)CC1` [perphenazine] (0.833333 µM), the morphology score in test [1] was -0.0186. Moreover, in test [2], the SARS-CoV-2 infection rate is 109% (inactive).
For `CS(=O)(=O)c1ccc(-c2nnc(/C=C/c3nnc(-c4ccc(C#N)cc4)o3)n2-c2ccccc2Cl)nc1` (10 µM) the same measures were 0.0833 and 99% (inactive).
Turning to `O=C(O)C(O)Cc1ccc(O)c(O)c1` (configuration not stated) [sodium-danshensu] (10 µM), the morphology score in test [1] worked out at 0.114. In test [2], the SARS-CoV-2 infection rate is 106% (inactive).
On the same counts, the results for `CN/C(=N\CCSCc1nc[nH]c1C)NC#N` [cimetidine] (10 µM) are 0.151 and 97.5% (inactive).
On the same counts, the results for `CCCCN(CC)c1nc(C)nc2c1c(C)c(C)n2-c1c(C)cc(C)cc1C` [antalarmin] (10 µM) are 0.193 and 93% (inactive).
On the same counts, the results for `CCN(CC)Cc1ccc2cc(COC(=O)Nc3ccc(C(=O)NO)cc3)ccc2c1` [givinostat] (10 µM) are -0.215 and 112% (inactive).
Consider `COc1cc2c(cc1F)C(c1ccccc1Cl)=Nc1c(n[nH]c1C)N2` (10 µM), for which the morphology score in test [1] is -0.191. In addition, the SARS-CoV-2 infection rate in test [2] is 104% (inactive).
On to `OCCOCCN1CCN(C(c2ccccc2)c2ccc(Cl)cc2)CC1` (configuration not stated) [hydroxyzine] (10 µM), for which the morphology score in test [1] worked out at 0.0655. Moreover, in test [2], the SARS-CoV-2 infection rate is 104% (inactive).
For `CCOC(=O)CCC(=O)O[C@H]1[C@H](O[C@@H]2[C@@H](C)[C@H](O[C@H]3C[C@@](C)(OC)[C@@H](O)[C@H](C)O3)[C@@H](C)C(=O)O[C@H](CC)[C@@](C)(O)[C@H](O)[C@@H](C)C(=O)[C@H](C)C[C@@]2(C)O)O[C@H](C)C[C@@H]1N(C)C` [erythromycin-ethylsuccinate] (10 µM) the same measures were -0.215 and 118% (inactive).
For `CCCOc1ccc2[nH]c(NC(=O)OC)nc2c1` [oxibendazole] (10 µM) the same measures were -0.158 and 118% (inactive).
On the same counts, the results for `Oc1cc2c(cc1O)CN(C(=S)NCCc1ccc(Cl)cc1)CCC2` [capsazepine] (10 µM) are -0.103 and 92.5% (inactive).
In turn, `O=C1NC(=O)C(=Cc2ccc(-c3ccc(F)cc3)o2)S1` (stereo in doubt) (10 µM) returned a morphology score in test [1] of 0.0111. In addition, in test [2], the SARS-CoV-2 infection rate is 112% (inactive).
On the same counts, the results for `c1ccc2c(c1)[I+]c1ccccc1-2` [diphenyleneiodonium] (0.833333 µM) are 0.143 and 108% (inactive).
Take `CCCCCCCC/C=C\CCCCCCCC(=O)N[C@@H](CO)Cc1ccc(O)cc1` (10 µM): the morphology score in test [1] turned out to be 0.123. Besides, the SARS-CoV-2 infection rate in test [2] was 104% (inactive).
In test [1], `C#Cc1cccc2c1c(C(=O)c1ccc(Cn3c(C)nc4cnccc43)c(F)c1)cn2C(=O)N(C)C` (10 µM) came in with a morphology score of 0.159. Also, the SARS-CoV-2 infection rate in test [2] is 106% (inactive).
For `Fc1ccc(CNc2ncnc3ccc(F)cc23)cc1` [spautin-1] (10 µM) the same measures were -0.0451 and 117% (inactive).
On the same counts, the results for `c1cnc(NCc2ccc(CNc3ncccn3)cc2)nc1` (10 µM) are 0.18 and 112% (inactive).
As to `NS(=O)(=O)Cc1noc2ccccc12` [zonisamide] (10 µM), in test [1], the morphology score was determined as 0.165. Besides, the SARS-CoV-2 infection rate in test [2] was 95.5% (inactive).
With `CC(C)(C)C1CCc2c(sc(NC(=O)c3ccco3)c2C(=O)O)C1` (configuration not stated) (0.833333 µM), the morphology score in test [1] stood at 0.0992. Also, the SARS-CoV-2 infection rate in test [2] was 106% (inactive).
For `CN(C)C(=O)CCSC(SCCC(=O)O)c1cccc(/C=C/c2ccc3ccc(Cl)cc3n2)c1` (configuration not stated) (10 µM) the same measures were 0.011 and 108% (inactive).
For `CC(C)N1CCN(c2ccc(OCC3COC(Cn4cncn4)(c4ccc(Cl)cc4Cl)O3)cc2)CC1` (configuration not stated) [terconazole] (0.833333 µM) the same measures were -0.0821 and 106% (inactive).
For `Cc1occc(=O)c1[O-].Cc1occc(=O)c1[O-].[O]=[V+2]` [bis(maltolato)oxovanadium(IV)] (10 µM) the same measures were -0.461 and 106% (inactive).
For `Nc1nc(=O)n([C@@H]2O[C@H](CO)[C@@H](O)[C@@H]2F)cc1I` [fiacitabine] (10 µM), the morphology score in test [1] is -0.0647. The SARS-CoV-2 infection rate in test [2] is 111% (inactive).
On the same counts, the results for `CC(C)[C@@H](C)/C=C/[C@@H](C)[C@H]1CC[C@H]2C3=CC=C4C[C@@H](O)CC[C@]4(C)[C@H]3CC[C@]12C` [ergosterol] (10 µM) are 0.0665 and 104% (inactive).
For `N=C(N)SCCc1c[nH]cn1` [imetit] (10 µM) the same measures were 0.1 and 106% (inactive).
For `CC(C)(C)c1cc(C(C)(C)C)c(NC(=O)c2c[nH]c3ccccc3c2=O)cc1O` [ivacaftor] (10 µM) the same measures were 0.363 and 93% (inactive).
Consider `COc1cc(C(=S)N2CCOCC2)ccc1O` [vanitiolide] (10 µM), for which, in test [1], the morphology score turned out to be 0.152. Moreover, in test [2], the SARS-CoV-2 infection rate is 102% (inactive).
For the molecule `CN[C@@H](C)C(=O)N[C@H](C(=O)N1CCC[C@H]1C(=O)Nc1sc(-c2ncco2)nc1-c1ccccc1)C1CCCCC1` (10 µM), in test [1], the morphology score turned out to be 0.185. For the same molecule, the SARS-CoV-2 infection rate in test [2] is 102% (inactive).
For `O=C(O)[C@@H]1C[C@@H](C2CCCCC2)CN1C(=O)CP(=O)(O)CCCCc1ccccc1` [fosinoprilat] (10 µM) the same measures were 0.0775 and 100% (inactive).
In test [1], `N#CC[C@@H](C1CCCC1)n1cc(-c2ncnc3[nH]ccc23)cn1` [ruxolitinib-(S)] (10 µM) gave a morphology score of 0.62. For the same molecule, the SARS-CoV-2 infection rate in test [2] is 105% (inactive).
For `CC(C)(C)NCC(O)c1cc(Cl)c(N)c(C(F)(F)F)c1` (configuration not stated) [mabuterol] (10 µM) the same measures were -0.0501 and 107% (inactive).
Molecule `CCc1ccc(/C=C/C(=O)Nc2ccc(C(C)=O)cc2)o1` [heclin] (10 µM) returned a morphology score in test [1] of 0.263. For the same molecule, the SARS-CoV-2 infection rate in test [2] was 77% (inactive).
For `O=C1NC(=O)c2cc(Nc3ccc(F)cc3)c(Nc3ccc(F)cc3)cc21` (10 µM) the same measures were 0.329 and 77.5% (inactive).
For `CCc1cc2cc(OC)c(OC)cc2c(Cc2ccccc2)n1` [moxaverine] (10 µM) the same measures were 0.495 and 86% (inactive).
For `O=C(NCCCN1CCC2(CC1)OCc1ccccc12)[C@H]1CCCN1Cc1ccccc1` (10 µM) the same measures were 0.505 and 63.5% (inactive).
As for `COc1cc(O)c2c(c1)C(=O)c1cc(C)cc(O)c1C2=O` [rheochrysidin] (10 µM), in test [1], the morphology score was found to be 0.119. The SARS-CoV-2 infection rate in test [2] is 109% (inactive).
In test [1], `COc1ccc2cc(-c3nc(-c4ccc([S+](C)[O-])cc4)[nH]c3-c3ccncc3)ccc2c1` (configuration not stated) [tie2-kinase-inhibitor] (10 µM) came in with a morphology score of 0.619. The SARS-CoV-2 infection rate in test [2] was 72.5% (inactive).
Take `C=CC1=C(C)c2cc3[nH]c(cc4nc(cc5[nH]c(cc1n2)c(C)c5CCC(=O)O)C(CCC(=O)O)=C4C)c(C)c3C=C` [protoporphyrin-IX] (10 µM): the morphology score in test [1] is -0.0298. Moreover, in test [2], the SARS-CoV-2 infection rate was 115% (inactive).
For `CC(=O)CC/C=C(\C)CC/C=C(\C)CC/C=C(\C)CCC=C(C)C` [teprenone] (10 µM) the same measures were 0.0677 and 101% (inactive).
Molecule `O=C1Nc2ccc(Cl)c3c2C1(CCCCN1CC=C(c2ccc(Cl)cc2)CC1)CCC3` (configuration not stated) (0.833333 µM) came in with a morphology score in test [1] of 0.0484. Besides, in test [2], the SARS-CoV-2 infection rate was 106% (inactive).
For `CCCCCCNC(=O)n1cc(F)c(=O)[nH]c1=O` [Carmofur] (0.833333 µM) the same measures were 0.222 and 106% (inactive).
In test [1], `CN1C(=O)C(Cc2c[nH]c3ccccc23)NC1=S` (configuration not stated) [necrostatin-1] (10 µM) returned a morphology score of 0.186. Also, the SARS-CoV-2 infection rate in test [2] is 93.5% (inactive).
Consider `CN(C)CCC=C1c2ccccc2C=Cc2ccccc21` [cyclobenzaprine] (10 µM), for which the morphology score in test [1] was 0.228. Further, in test [2], the SARS-CoV-2 infection rate was 78% (inactive).
As for `CN1CCN(c2c(F)cc3c(=O)c(C(=O)O)cn(CCF)c3c2F)CC1` [fleroxacin] (10 µM), in test [1], the morphology score is -0.043. Besides, the SARS-CoV-2 infection rate in test [2] is 115% (inactive).
For `CC(=O)Oc1c(C)cc(OCC(O)CNC(C)C)c(C)c1C` (configuration not stated) [metipranolol] (10 µM) the same measures were -0.0461 and 108% (inactive).
In turn, `COc1cc(C(C)=O)ccc1O` [apocynin] (10 µM) gave a morphology score in test [1] of 0.331. In test [2], the SARS-CoV-2 infection rate is 97% (inactive).
On the same counts, the results for `CCOc1cc(N)c(Cl)cc1C(=O)NCC1CN(Cc2ccc(F)cc2)CCO1` (configuration not stated) [mosapride] (10 µM) are 0.33 and 89.5% (inactive).
For `NNC(=O)CSc1nc2scc(-c3ccccc3)c2c(=O)n1-c1ccccc1` (10 µM) the same measures were -0.0192 and 99.5% (inactive).
For the molecule `N=c1ccn2c(n1)O[C@H]1[C@H](O)[C@@H](CO)O[C@H]12` [Cyclocytidine HCl] (0.833333 µM), the morphology score in test [1] is -0.127. The SARS-CoV-2 infection rate in test [2] is 114% (inactive).
On the same counts, the results for `O=c1c2ccccc2[se]n1-c1ccccc1` [ebselen] (10 µM) are 0.34 and 84% (inactive).
For `O=C1NC(=O)/C(=C/c2cccc(C(F)(F)F)c2)S1` (10 µM) the same measures were 0.00293 and 106% (inactive).
For `CC(C)(C)C(=O)OCOP(=O)(COCCn1cnc2c(N)ncnc21)OCOC(=O)C(C)(C)C` [adefovir-dipivoxil] (10 µM) the same measures were -0.117 and 124% (inactive).
With `CCCCOC(=O)c1ccc(N)cc1` [butamben] (10 µM), the morphology score in test [1] stood at 0.102. Besides, the SARS-CoV-2 infection rate in test [2] was 108% (inactive).
On the same counts, the results for `CCN(CC)C(=O)Nc1ccc(OCC(O)CNC(C)(C)C)c(C(C)=O)c1` (configuration not stated) [celiprolol] (10 µM) are 0.118 and 96.5% (inactive).
For `CN/C(=N\c1ccc(C2=NNC(=O)CC2C)cc1)NC#N` (configuration not stated) [siguazodan] (10 µM) the same measures were 0.0721 and 109% (inactive).
